# Measured values: PubChem BioAssay
# The source made the active and inactive calls. Unless noted, no rule for the calls is given here.
# Experiments:
# [1] = HepG2 liver cancer cell viability effects, profiling panel, resazurin fluorescence, 24 h, PK04 Diversity Set (AID 1172); details: higher = more signal
# [2] = basal S. cerevisiae growth modulation, no modifier, primary screen, OD600, strain BY4716, 24 h, basal condition (AID 1173); details: OD600, 24 h, higher = more signal, called active from +8 up or from −8 down
# [3] = MM1S myeloma cell viability, profiling panel, resazurin fluorescence, basal, 24 h, PK04 Diversity Set (AID 1174); details: higher = more signal, called active from +8 up or from −8 down;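 also: MM1S multiple myeloma cell line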
# [4] = target: Dihydroorotate dehydrogenase (quinone), mitochondrial (Plasmodium falciparum (isolate 3D7)) (UniProt Q08210); test: PfDHODH enzyme inhibitors, primary screen, biochemical, C-terminal His tag, absorbance 600 nm (AID 1175); details: DCIP absorbance 600 nm, higher = more signal, called active from +8 up or from −8 down;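 also: recombinant parasite enzyme with a five histidine tag at its C terminus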
# Dihydroorotate dehydrogenase (quinone), mitochondrial (Plasmodium falciparum (isolate 3D7)), sequence (Q08210 whole entry, looked up): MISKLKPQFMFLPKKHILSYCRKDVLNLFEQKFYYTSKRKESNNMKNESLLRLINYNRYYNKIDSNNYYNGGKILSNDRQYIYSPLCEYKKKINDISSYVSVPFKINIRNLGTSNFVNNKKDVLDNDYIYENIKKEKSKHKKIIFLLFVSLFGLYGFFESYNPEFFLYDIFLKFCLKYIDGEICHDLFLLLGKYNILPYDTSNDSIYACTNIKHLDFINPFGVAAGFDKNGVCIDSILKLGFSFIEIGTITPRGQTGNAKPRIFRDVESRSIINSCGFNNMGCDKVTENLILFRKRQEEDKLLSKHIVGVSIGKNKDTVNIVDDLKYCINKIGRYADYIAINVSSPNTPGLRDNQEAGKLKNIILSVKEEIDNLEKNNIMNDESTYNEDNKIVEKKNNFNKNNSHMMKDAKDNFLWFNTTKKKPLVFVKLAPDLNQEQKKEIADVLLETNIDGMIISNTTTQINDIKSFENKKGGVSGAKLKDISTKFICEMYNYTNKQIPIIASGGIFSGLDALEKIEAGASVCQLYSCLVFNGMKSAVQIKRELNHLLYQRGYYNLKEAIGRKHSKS
# [5] = P. aeruginosa biofilm formation inhibitors, primary screen, strain PAO1, LB-PBS medium, absorbance 600 nm (AID 1176); details: P. aeruginosa PAO1 growth/biofilm, A600, 12 h; higher = more signal
# [6] = S. cerevisiae RM11-1a growth modifiers, primary screen, strain RM11-1a, OD600, basal, 24 h (AID 1177); details: OD600, 24 h, higher = more signal, called active from +8 up or from −8 down;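 also: cultures grown under basal conditions with no added stressor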
# [7] = E. coli acrAB mutant growth effects, primary screen, E. coli filamentation inducers, strain DRC39, OD650, 24 h (AID 1178); details: higher = more signal, called active from +8 up or from −8 down;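 also: growth measured as culture turbidity by optical density at 650 nm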
# [8] = E. coli acrAB mutant growth effects, primary screen, E. coli filamentation inducers, strain DRC39, OD650, 48 h (AID 1179);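 also: screen aims at cell division blockers that make cells filament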; details: E. coli DRC39 delta-acrAB growth, higher = more signal, called active from +8 up or from −8 down
# [9] = RPMI8226 myeloma cell viability, profiling panel, resazurin fluorescence, basal, 24 h, PK04 Diversity Set (AID 1180); details: higher = more signal;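 also: RPMI8826 multiple myeloma cell line at 5000 cells per well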
# [10] = target: E3 ubiquitin-protein ligase XIAP (Homo sapiens) (UniProt P98170); test: XIAP binders, primary screen, biophysical, small-molecule microarray, fluorescence 635 nm (AID 1181); details: small-molecule microarray binding, higher = more signal;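 also: score merges 667 nm emission and signal to noise over triplicate slides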
# E3 ubiquitin-protein ligase XIAP (Homo sapiens), sequence (P98170 whole entry, looked up): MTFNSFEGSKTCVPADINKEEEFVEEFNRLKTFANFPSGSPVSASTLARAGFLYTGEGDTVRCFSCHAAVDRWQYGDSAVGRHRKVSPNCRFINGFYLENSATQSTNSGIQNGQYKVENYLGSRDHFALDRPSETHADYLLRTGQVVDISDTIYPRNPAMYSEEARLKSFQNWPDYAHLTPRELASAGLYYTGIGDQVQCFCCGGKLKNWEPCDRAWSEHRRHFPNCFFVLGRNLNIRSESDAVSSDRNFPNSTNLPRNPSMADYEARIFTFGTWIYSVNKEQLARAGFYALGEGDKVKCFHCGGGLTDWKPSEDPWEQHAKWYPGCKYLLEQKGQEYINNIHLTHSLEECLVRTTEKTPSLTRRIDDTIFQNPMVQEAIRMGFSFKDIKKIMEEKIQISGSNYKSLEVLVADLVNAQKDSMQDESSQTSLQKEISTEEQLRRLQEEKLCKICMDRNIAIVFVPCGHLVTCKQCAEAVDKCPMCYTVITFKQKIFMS
# [11] = tested on: XIP peptide (Xip251-270) binding; test: small-molecule binders of XIP peptide, primary screen, biochemical, small-molecule microarray, fluorescence 635/667 nm, 0.1 µg/mL protein (AID 1182); details: fluorescent protein binding, 635 nm, higher = more signal, called active from +8 up or from −8 down
# XIP peptide (Xip251-270) = test: small-molecule binders of XIP peptide, primary screen, biochemical, small-molecule microarray, fluorescence 635/667 nm, 0.5 µg/mL protein (AID 1183); details: small-molecule microarray binding, fluorescence 635 nm; higher = more signal
# [12] = Plasmodium falciparum growth inhibition, primary screen, strain 3D7, DAPI fluorescence, 100 nL (AID 1184);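 also: parasites grown inside human red blood cells in medium with human serum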; details: P. falciparum 3D7 growth, 3 d, higher = more signal
# [13] = target: Homeobox protein Hox-A13 (Mus musculus) (UniProt Q62424); test: inhibitors of HoxA13-DNA binding, primary screen, biochemical, fluorescence polarization, labeled oligonucleotide (AID 1185); details: 15 min, higher = more signal, called active from +8 up or from −8 down
# Homeobox protein Hox-A13 (Mus musculus), sequence (Q62424 whole entry, looked up): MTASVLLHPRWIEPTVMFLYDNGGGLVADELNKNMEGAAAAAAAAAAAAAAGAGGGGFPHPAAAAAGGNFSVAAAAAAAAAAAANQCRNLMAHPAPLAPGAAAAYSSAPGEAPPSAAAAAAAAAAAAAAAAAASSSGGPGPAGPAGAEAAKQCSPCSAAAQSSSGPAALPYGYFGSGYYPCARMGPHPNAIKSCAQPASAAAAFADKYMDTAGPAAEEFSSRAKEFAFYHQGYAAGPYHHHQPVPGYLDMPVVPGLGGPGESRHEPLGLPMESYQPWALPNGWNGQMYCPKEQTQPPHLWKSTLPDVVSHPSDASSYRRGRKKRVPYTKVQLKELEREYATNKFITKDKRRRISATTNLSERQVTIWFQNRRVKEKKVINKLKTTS
# [14] = inhibitors of hydroxyurea-induced Chk1 phosphorylation, primary screen, imaging, HeLa, phospho-Chk1 antibody, percent positive cells (AID 1186); details: hydroxyurea-induced phospho-Chk1 immunofluorescence imaging, higher = more signal
# [15] = inhibitors of hydroxyurea-induced Chk1 phosphorylation, primary screen, imaging, HeLa, phospho-Chk1 nuclear intensity (AID 1187); details: hydroxyurea-induced phospho-Chk1 immunofluorescence imaging, higher = more signal
SMILES,z-score [1],z-score [2],z-score [3],composite z-score [4],z-score [5],z-score [6],z-score [7],z-score [8],z-score [9],composite z-score [10],composite z-score [11],composite z-score (XIP peptide (Xip251-270)),z-score [12],z-score [13],z-score [14],z-score [15]
C[C@]1(C(=O)O)c2ccccc2C(=O)N(Cc2ccccc2)[C@H]1c1ccc(CO)cc1,0.244,0.451 (inactive),0.936 (inactive),0.798 (inactive),-0.633 (inactive),1.91 (inactive),-0.0256 (inactive),-0.373 (inactive),0.988,0.013,-0.339 (inactive),0.416,-0.393,-1.72 (inactive),-0.107 (inactive),0.194 (inactive)
CO[C@H]1O[C@H](CO)[C@@H](OC(=O)Nc2ccc(Oc3ccccc3)cc2)[C@H](OC(=O)Nc2ccccc2-c2ccccc2)[C@@H]1OC(=O)Nc1ccccc1-c1ccccc1,0.776,1.01 (inactive),-0.648 (inactive),0.308 (inactive),0.18 (inactive),2.58 (inactive),-0.325 (inactive),-0.0232 (inactive),-0.296,-0.117,0.356 (inactive),0.759,-2.39,-1.71 (inactive),-0.141 (inactive),-0.148 (inactive)
CC(C)(C)OC(=O)CC[C@@]1(C(=O)O)N=C(c2ccc(OCCCO)cc2)O[C@@H]1c1ccccc1CN=[N+]=[N-],0.911,-0.496 (inactive),-0.378 (inactive),0.221 (inactive),-0.0988 (inactive),0.323 (inactive),1.35 (inactive),1.35 (inactive),-1.09,0.492,-0.168 (inactive),0.963,0.664,-4.73 (inactive),-0.0889 (inactive),-0.0647 (inactive)
CC=CC(O)C1C=CC2C(=O)N(c3ccccc3)C(=O)C2N1Nc1ccccc1 (centres undefined),0.965,-1.01 (inactive),0.171 (inactive),-0.174 (inactive),1.89 (inactive),-0.564 (inactive),0.176 (inactive),0.412 (inactive),0.394,0.649,0.228 (inactive),0.813,-0.0445,-4.14 (inactive),0.0716 (inactive),-0.167 (inactive)
C=CC[C@@H](OC(=O)Nc1ccc(OC)cc1)c1ccc(OCCO)cc1,-0.197,-3.85 (inactive),-0.561 (inactive),0.251 (inactive),0.438 (inactive),-0.373 (inactive),0.411 (inactive),-0.103 (inactive),-0.365,0.206,0.456 (inactive),-0.543,0.663,-5.86 (inactive),-0.867 (inactive),-0.431 (inactive)
CC(C)CCC[C@@H](C)[C@H]1CC[C@@]2(C)C3=C(CC[C@]12C)[C@@]1(C)CC[C@H](OC(=O)c2ccc(Br)cc2)C(C)(C)C1CC3 (some centres undefined),1.05,-0.149 (inactive),0.345 (inactive),-1.4 (inactive),0.0694 (inactive),-1.7 (inactive),0.998 (inactive),1.07 (inactive),0.766,0.0223,-0.349 (inactive),-0.198,0.665,-0.708 (inactive),0.0833 (inactive),0.377 (inactive)
O=c1cccc(-c2cccc(Cl)c2)o1,-0.381,-8.75 (active),0.149 (inactive),-0.0422 (inactive),-0.377 (inactive),-0.401 (inactive),0.304 (inactive),-0.326 (inactive),-0.4,-0.0052,0.165 (inactive),0.108,0.204,-0.814 (inactive),0.0366 (inactive),-0.411 (inactive)
O=C1OC[C@@H](c2ccccc2)N2CC(/C=C/c3ccccc3)=CC12 (some centres undefined),0.015,-2.25 (inactive),0.0637 (inactive),0.685 (inactive),-0.14 (inactive),0.388 (inactive),-0.338 (inactive),-0.827 (inactive),0.594,-0.102,0.587 (inactive),0.0221,0.643,-1.36 (inactive),-0.303 (inactive),-0.493 (inactive)
COC(=O)[C@@]1(Cc2ccccc2)[C@H]2c3cc(C(=O)N4CCCC4)n(C[C@H](O)CO)c3C[C@H]2CN1C(=O)c1ccccc1,-0.476,1.08 (inactive),-0.688 (inactive),0.355 (inactive),0.0818 (inactive),0.267 (inactive),-0.685 (inactive),-0.299 (inactive),-0.746,-0.099,0.484 (inactive),-0.487,-1.02,-5.19 (inactive),0.905 (inactive),0.777 (inactive)
